Experimental data reported in ChEMBL document CHEMBL1157539, “Thousands of chemical starting points for antimalarial lead identification” (Nature, 2010).
Non-standard residues stand in square brackets, D forms with d. Residues, ends and D or L forms follow the SMILES beside them. *: point of attachment. Butanoyl(4-(4-HOPh)) = O=C(CCCc1ccc(O)cc1)*

test system: Plasmodium falciparum; assay: GSK_TCMDC: Inhibition of Plasmodium falciparum 3D7 in whole red blood cells, using parasite LDH activity as an index of growth. Test compounds present at 2uM; format: functional

Row | SMILES | Inhibition [%]
1 | O=C(Nc1ccon1)c1cc(-c2cccnc2)nc2ccc(Br)cc12 | 99
2 | OC1CCC(Nc2ccc3ncc(-c4ccc5ccccc5c4)n3n2)CC1 (stereo not given) | 95
3 | CN(C)c1ccc(-c2csc(C(=O)NCC3CCN(CCC(C)(C)C)C3)c2)cc1.O=C(O)C(F)(F)F (stereo not given) | 87
4 | CCNc1cc(C(=O)N[C@@H](Cc2ccccc2)[C@H](O)CNC2(CCC(C)C)CC2)cc(N2CCCCS2(=O)=O)c1.Cl | 90
5 | CC(C)c1sc(N2CCN(C)CC2)nc1C(=O)NCCc1ccc(Cl)c(Cl)c1.O=C(O)C(F)(F)F | 98
6 | O=C(CC(=O)Nc1cc(Cl)cc(Cl)c1)Nc1cc(Cl)cc(Cl)c1 | 95
7 | CC(O)C1CCCCN1C(=O)c1cccc(-c2ccc(-c3nc4cc(C(F)(F)F)ccc4[nH]3)cc2)c1 (stereo not given) | 100
8 | CN(CCN)Cc1cccc(-c2cccc(-c3nc4cc(F)ccc4[nH]3)c2)c1.O=C(O)C(F)(F)F | 95
9 | CCN1CCC(N(Cc2ccc(-c3ccc(C(F)(F)F)cc3)cc2)C(=O)Cn2c(CCc3cccc(F)c3F)cc(=O)c3ccccc32)CC1.O=C(O)C(O)C(O)C(=O)O | 94
10 | CN1CCC(c2cc3c(cc2Br)CCN3C(=O)Nc2ccc(-c3ccncc3)c(Cl)c2)CC1 | 91
11 | Cc1nc(NC2=NCN(CCCN3CCOCC3)CN2)nc2c(C)cccc12 | 89
12 | Cc1cccc2[nH]c(-c3cc(-c4cn[nH]c4)cnc3N)nc12 | 100
13 | COc1ccc(C2CCN(CCCCNC(=O)c3ccc(NC(=O)c4ccc(Cl)cc4)cc3)C2)c(OC)c1 (stereo not given) | 84
14 | CC(C)CNCc1ccc(-c2cccc(CN(CCN(C)C)C(=O)CCC3CCCC3)c2)cc1.O=C(O)C(F)(F)F | 100
15 | O=C(NCc1cccs1)[C@H](Cc1ccccc1)Nc1ccnc(NCC2CCCCC2)n1.O=C(O)C(F)(F)F | 83
16 | COc1ccccc1C(=O)C1CCCN(C(=O)c2ccccc2C(F)(F)F)C1 (stereo not given) | 91
17 | CC(C)[C@H](NC(=O)c1ccc(O)c(-c2cccc(C(F)(F)F)c2)c1)C(=O)NC1CCCc2ccccc21 (stereo not given in full) | 82
18 | Cc1cccc(C)c1C1CCN(CCCCNC(=O)c2cc3ccccc3[nH]2)CC1 | 90
19 | O=[N+]([O-])c1ccc(N/C(=N\c2ccccc2Br)NCCOc2ccccc2)c(O)c1 | 88
20 | COc1ccc(C(=O)NCc2ccccc2-c2ccc(C(C)(C)C)cc2)cc1O | 99

Row | SMILES | Inhibition [%]
21 | Cn1cc(C2CCN(CCCCNC(=O)c3ccc(C(=O)Nc4ccc(C#N)cc4)cc3)CC2)c2ccccc21 | 100
22 | Cc1cccc(C(=O)Nc2ccnc(N3CCC(N(C)Cc4cccc(O)c4)CC3)c2)c1.O=C(O)C(F)(F)F | 95
23 | Cc1cccc(Nc2nc(C)cc(N3CCCN(CC4CCCCC4)CC3)n2)c1 | 83
24 | CC(C)CCNc1nc2ccccc2nc1Nc1cccc(C(F)(F)F)c1 | 98
25 | COc1cc(C2C(Oc3ccccc3)C(=O)N2Cc2ccc(F)cc2)cc(OC)c1OC (stereo not given) | 100
26 | CN1CCN(CCCSc2ccc3c(c2)ncn3-c2cc(OCc3ccccc3C(F)(F)F)c(C(N)=O)s2)CC1.O=CO | 100
27 | CC1=C(C(=O)Nc2ccccc2)C(c2ccc([N+](=O)[O-])cc2)n2ncc(C(=O)Nc3ccccc3)c2N1 (stereo not given) | 86
28 | COc1ccc(CNCc2ccccc2)cc1-c1ccc(S(=O)(=O)NCCN2CCCC2)cc1.O=C(O)C(F)(F)F | 96
29 | Cc1ncc(CN2CCC(C(=O)Nc3ccc(-c4nc5ccccc5o4)cc3)CC2)s1 | 82
30 | CCN(CC)CCCC(C)Nc1c2cc(OC)ccc2nc2cc(Cl)c([N+](=O)[O-])cc12 (stereo not given) | 100
31 | O=C(NCC(=O)N1CCC[C@H]1C(=O)O)[C@@H](Cc1ccccc1)NC(=O)[C@@H]1CCCN1C(=O)CCCc1ccc(O)cc1 ({Butanoyl(4-(4-HOPh))}-P[dF]GP-OH) | 81
32 | O=C(CN1CCN(C(=O)c2ccco2)CC1)Nc1ccccc1Br | 97
33 | CCCCN1CCN(Cc2cccc(NC(=O)c3ccc(Cl)c(Cl)c3)c2)CC1.O=C(O)C(F)(F)F | 88
34 | CN(C)CCCN(C)c1cccc2c1nc(-c1cccnc1)n2CCNCc1ccccc1.O=C(O)C(F)(F)F | 89
35 | Cc1cccc2nc(-c3cccc(-c4cccc(NC(=O)C(C)CN5CCN(C)CC5)c4)c3)[nH]c12 (stereo not given) | 99
36 | O=C(Nc1cccc(-c2ccc(-c3nc4cc(C(F)(F)F)ccc4[nH]3)cc2)c1)c1ccncc1 | 100
37 | O=C(Nc1cc(F)cc(F)c1)NC1CCN(CCCCCNC(=O)C2CC2c2ccc(Cl)c(Cl)c2)CC1 (stereo not given) | 100
38 | Nc1nc(O)c2c(n1)CCc1c(Br)cccc1-2 | 97
39 | CCOc1cc(C(=O)NCCN(CC)c2cccc(C)c2)ccc1-c1nc2cc(Cl)ccc2[nH]1 | 100
40 | COc1cccc2c(NN=Cc3ccc(Cl)cc3)ccnc12 | 99
